# Data as given in the supplement of paper PMC8728848.
# The full list was thinned out, with the strongest signals kept by preference.
# B1: rEtpA (Escherichia coli) (protein)
# chain: MNRIYKLKFDKRRNELVVVSEITTGVGNAKATGSVEGEKSPRRGVRAMALSLLSGMMIMAHPAMSANLPTGGQIVAGSGSIQTPSGNQMNIHQNSQNMVANWNSFDIGKGNTVQFDQPSSSAVALNRVVGGGESQIMGNLKANGQVFLVNPNGVLFGEGASVSTSGFVASTRDIKNDDFMNRRYTFSGGQKAGAAIVNQGELTTNAGGYIVLAADRVSNSGTIRTPGGKTVLAASERITLQLDNGGLMSVQVTGDVVNALVENRGLVSARDGQVYLTALGRGMLMNTVLNVSGVVEASGMHRQDGNIVLDGGDSGVVHLSGTLQADNASGQGGKVVVQGKNILLDKGSNITATGGQGGGEVYVGGGWQGKDSNIRNADKVVMQGGARIDVSATQQGNGGTAVLWSDSYTNFHGQISAKGGETGGNGGRVETSSHGNLQAFGTVSASAKKGKAGNWLLDSADITIVNGSNVSKTETTQSPPHTQFAPTAAGSAVSNTSINNRLNNGTSVTILTHRTRTGTAQGGNITVNAAINKSNGSDVNLTLQAGGNITVNNSITSTEGKLNVNLSGARTSNGSITISNNANITTNGGDITVGTTNTSNRVNISINNTTLNASNGNIQLTGTGTDSGILFAGNNRLTASNIALTGNSTSGNAINLTGTATLNATNNITLTGSSTSGNAINLKGNNTLTASNITLTGESTSGNAINLTDTTGTTTLNATNNITMQGTRVQIKHSNITAGNFALNATVAGSEISNTTLTATNNINLAAKTNSASSGVYLKDARITSTNGSITANGTATANGKATHLDGNVTLNASNGRIKLTGNGHGSASGILFAGNNRLTASNIALTGNSTSGNAINLTGTATLNATNDITLTGSSTSGNAINLTGTATLNATNNITLTGSSTSGNAINLKGNNTLTASNITLTGESTSGNAINLTDTTGTTTLNATNNITMQGTRVQIKHSNITAGNFALNATVAGSEISNTTLTATNNINLAAKTNSASSGVYLKDARITSTNGSITANGTATANGKATHLDGNVTLNASNGRIKLTGNGHGSASGILFAGNNRLTASNIALTGNSTSGNAINLTGTATLNATNDITLTGSSTSGNAINLTGTATLNATNNITLTGSSTSGNAINLKGNNTLTASNITLTGESTSGNAINLTDTTGTTTLNATNNITMQGTRVQIKHSNITAGNFALNATVAGSEISNTTLTATNNINLAAKTNSASSGVYLKDARITSTNGSITANGTATANGKATHLDGNVTLNASNGRIKLTGNGHGSASGILFAGNNRLTASNIALTGNSTSGNAINLTGTATLNATNDITLTGSSTSGNAINLTGTATLNATNNITLTGSSTSGNAINLKGNNTLTASNITLTGESTSGNAINLTDTTGTTTLNATNNITMQGTRVQIKHSNITAGNFALNATVAGSEISNTTLTATNNINLAAKTNSASSGVYLKDARITSTNGSITTNGTATANGKATHLDGNVTLNASNGRIKLTGNGHGSASGILFAGNNRLTASNIALTGNSTSGNAINLTGTATLNATNDITLTGSSTSGNAINLTGTATLNATNNITLTGSSTSGNAINLKGNNTLTASNITLTGESTSGNAINLTDTTGTTTLNATNNITMQGTRVQIKHSNITAGNFALNATVAGSEISNTTLTATNNINLAAKTNSASSGVYLKDARITSTNGSITANGTAPANDNATYLDGNVTLNASNGSIKLTGNGNGSTSGILFAGNNTLTASNITLTGNSEVYWQKLGPEQKLISEEDLNSAVDHHHHHH
# Key:
# Assay in all cases: glycan array binding signal (z-score within array); higher = stronger binding
# Settings in all cases: glycan notation: IUPAC condensed, linker removed
# Gal3S6S(b1-4)GlcNAc = target: Gal3S6S(b1-4)GlcNAc
# Procedure, shortened: (§1)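 The binding signal is a Z-score computed within each array and averaged over linkers. Arrays of the same protein sequence at different concentrations or buffers were also averaged together. Data originate from 3228 arrays in the Consortium for Functional Glycomics database, kept only where the protein sequence was available.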
# Gal6S(b1-4)GlcNAc6S = target: Gal6S(b1-4)GlcNAc6S
# Procedure, shortened: as §1
# [1] = target: Glc(a1-4)Glc(a1-4)Glc(a1-4)Glc
# Procedure, shortened: as §1
# GlcA(b1-3)GlcNAc = target: GlcA(b1-3)GlcNAc
# Procedure, shortened: as §1
# [2] = target: GlcA3S(b1-3)Gal(b1-4)GlcNAc(b1-2)Man
# Procedure, shortened: as §1
# [3] = target: GlcNAc(a1-4)Gal(b1-3)GlcNAc
# Procedure, shortened: as §1
# [4] = target: GlcNAc(a1-4)Gal(b1-4)GalNAc
# Procedure, shortened: as §1
# [5] = target: GlcNAc(a1-4)Gal(b1-4)GlcNAc
# Procedure, shortened: as §1
# [6] = target: GlcNAc(a1-4)Gal(b1-4)GlcNAc(b1-3)Gal(b1-4)Glc
# Procedure, shortened: as §1
# [7] = target: GlcNAc(a1-4)Gal(b1-4)GlcNAc(b1-3)Gal(b1-4)GlcNAc
# Procedure, shortened: as §1
# [8] = target: GlcNAc(a1-4)Gal(b1-4)GlcNAc(b1-3)Gal(b1-4)GlcNAc(b1-3)Gal(b1-4)GlcNAc
# Procedure, shortened: as §1
# [9] = target: GlcNAc(a1-4)Gal(b1-4)GlcNAc(b1-3)Gal(b1-4)[Fuc(a1-3)]GlcNAc(b1-3)Gal(b1-4)[Fuc(a1-3)]GlcNAc
# Procedure, shortened: as §1
# [10] = target: GlcNAc(b1-3)[GlcNAc(b1-6)]Gal(b1-4)GlcNAc
# Procedure, shortened: as §1
# [11] = target: GlcNAc(b1-6)Gal(b1-4)GlcNAc
# Procedure, shortened: as §1
# Kdn(a2-3)Gal(b1-3)GlcNAc = target: Kdn(a2-3)Gal(b1-3)GlcNAc
# Procedure, shortened: as §1
# [12] = target: Man(a1-2)Man(a1-3)[Man(a1-2)Man(a1-6)]Man(a1-6)[Man(a1-2)Man(a1-2)Man(a1-3)]Man(b1-4)GlcNAc(b1-4)GlcNAc
# Procedure, shortened: as §1
# [13] = target: Neu5Ac(a2-3)Gal(b1-3)GlcNAc(b1-2)[Neu5Ac(a2-3)Gal(b1-3)GlcNAc(b1-4)]Man(a1-6)[Neu5Ac(a2-3)Gal(b1-3)GlcNAc(b1-2)Man(a1-3)]Man(b1-4)GlcNAc(b1-4)GlcNAc
# Procedure, shortened: as §1
# [14] = target: Neu5Ac(a2-3)Gal(b1-3)[Fuc(a1-4)]GlcNAc(b1-3)Gal(b1-4)[Fuc(a1-3)]GlcNAc
# Procedure, shortened: as §1
# [15] = target: Neu5Ac(a2-3)Gal(b1-4)GlcNAc(b1-2)Man(a1-3)[Neu5Ac(a2-6)Gal(b1-4)GlcNAc(b1-2)Man(a1-6)]Man(b1-4)GlcNAc(b1-4)GlcNAc
# Procedure, shortened: as §1
# [16] = target: Neu5Ac(a2-3)Gal(b1-4)GlcNAc(b1-3)Gal(b1-4)GlcNAc(b1-3)GalNAc
# Procedure, shortened: as §1
# [17] = target: Neu5Ac(a2-3)Gal6S(b1-4)GlcNAc
# Procedure, shortened: as §1
# Neu5Ac(a2-6)Gal = target: Neu5Ac(a2-6)Gal
# Procedure, shortened: as §1
# [18] = target: Neu5Ac(a2-8)Neu5Ac(a2-3)[GalNAc(b1-4)]Gal(b1-4)Glc
# Procedure, shortened: as §1
# [19] = target: Neu5Gc(a2-3)Gal(b1-4)GlcNAc
# Procedure, shortened: as §1
# [20] = target: Neu5Gc(a2-6)Gal(b1-4)GlcNAc
# Procedure, shortened: as §1
# [21] = target: Neu5Gc(a2-8)Neu5Ac(a2-3)Gal(b1-4)GlcNAc
# Procedure, shortened: as §1
# [22] = target: Neu5Gc(a2-8)Neu5Gc(a2-3)Gal(b1-4)GlcNAc(b1-3)Gal(b1-4)GlcNAc
# Procedure, shortened: as §1
binder,measurement,setting,value
B1,glycan array binding signal (z-score),Gal3S6S(b1-4)GlcNAc,-0.028
same,glycan array binding signal (z-score),Gal6S(b1-4)GlcNAc6S,0.353
same,glycan array binding signal (z-score),[1],1.05
same,glycan array binding signal (z-score),GlcA(b1-3)GlcNAc,-0.337
same,glycan array binding signal (z-score),[2],-0.154
same,glycan array binding signal (z-score),[3],2.45
same,glycan array binding signal (z-score),[4],10.8
same,glycan array binding signal (z-score),[5],5.29
same,glycan array binding signal (z-score),[6],4.48
same,glycan array binding signal (z-score),[7],7.75
same,glycan array binding signal (z-score),[8],10.9
same,glycan array binding signal (z-score),[9],6.35
same,glycan array binding signal (z-score),[10],-0.354
same,glycan array binding signal (z-score),[11],-0.395
same,glycan array binding signal (z-score),Kdn(a2-3)Gal(b1-3)GlcNAc,0.581
same,glycan array binding signal (z-score),[12],-0.275
same,glycan array binding signal (z-score),[13],-0.163
same,glycan array binding signal (z-score),[14],-0.21
same,glycan array binding signal (z-score),[15],-0.305
same,glycan array binding signal (z-score),[16],-0.38
same,glycan array binding signal (z-score),[17],0.188
same,glycan array binding signal (z-score),Neu5Ac(a2-6)Gal,8.28
same,glycan array binding signal (z-score),[18],0.026
same,glycan array binding signal (z-score),[19],-0.194
same,glycan array binding signal (z-score),[20],0.192
same,glycan array binding signal (z-score),[21],-0.108
same,glycan array binding signal (z-score),[22],-0.353
